Measurements taken from the supplement of paper PMC11624193, “Coupling cellular drug-target engagement to downstream pharmacology with CeTEAM” (Nature Communications, 2024).
Counter-ions that a name gives are not always drawn.

The compounds below were run against PARP1 L713F-nLuc biosensor (HCT116) (UniProt P09874) (assay: PARP1 L713F-nLuc/akaLuc ratio relative to DMSO control (biosensor stabilization) (fold change); higher = more PARP1 biosensor stabilization (target engagement / stabilizer), active = hit call of the paper). Conditions: stock concentration (mM; final µM = stock mM x 1): 10; 24 h;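 active = log2 fold change beyond 2 SD from the library mean after excluding viability outliers; inactive = within 2 SD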.
Sequence of PARP1 L713F-nLuc biosensor (HCT116) (P09874 whole entry L713F, looked up): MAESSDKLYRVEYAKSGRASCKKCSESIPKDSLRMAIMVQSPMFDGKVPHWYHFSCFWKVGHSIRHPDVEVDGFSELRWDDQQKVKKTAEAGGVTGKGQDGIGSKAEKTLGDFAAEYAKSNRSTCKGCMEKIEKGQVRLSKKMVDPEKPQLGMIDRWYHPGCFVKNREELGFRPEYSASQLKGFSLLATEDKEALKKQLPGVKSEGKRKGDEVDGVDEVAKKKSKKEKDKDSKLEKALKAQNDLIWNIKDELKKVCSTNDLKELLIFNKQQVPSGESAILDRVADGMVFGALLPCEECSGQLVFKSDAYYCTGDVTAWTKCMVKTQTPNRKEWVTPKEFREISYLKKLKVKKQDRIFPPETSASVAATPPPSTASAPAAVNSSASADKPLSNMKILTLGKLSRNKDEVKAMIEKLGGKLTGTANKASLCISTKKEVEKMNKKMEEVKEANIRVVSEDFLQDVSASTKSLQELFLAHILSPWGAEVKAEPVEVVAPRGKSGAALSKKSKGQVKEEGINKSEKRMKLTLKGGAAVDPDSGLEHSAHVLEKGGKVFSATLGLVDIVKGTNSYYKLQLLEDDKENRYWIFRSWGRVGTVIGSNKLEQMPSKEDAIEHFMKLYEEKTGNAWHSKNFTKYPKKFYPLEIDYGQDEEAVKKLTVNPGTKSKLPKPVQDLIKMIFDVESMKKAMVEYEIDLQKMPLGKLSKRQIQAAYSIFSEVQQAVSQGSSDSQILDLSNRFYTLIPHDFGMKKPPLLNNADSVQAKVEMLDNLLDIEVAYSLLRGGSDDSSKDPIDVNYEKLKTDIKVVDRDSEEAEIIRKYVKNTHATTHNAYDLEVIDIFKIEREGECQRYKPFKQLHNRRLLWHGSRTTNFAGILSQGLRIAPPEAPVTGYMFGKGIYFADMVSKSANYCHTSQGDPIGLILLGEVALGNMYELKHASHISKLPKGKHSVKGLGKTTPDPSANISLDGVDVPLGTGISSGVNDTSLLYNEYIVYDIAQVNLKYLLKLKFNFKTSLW

**Q.** `CC[C@@H]1CN(C(=O)NCC(F)(F)F)C[C@@H]1c1cnc2cnc3[nH]ccc3n12` [Upadacitinib] was tested. Which “PARP1 L713F-nLuc/akaLuc ratio” value did it give?
**A.** 1.32 (inactive)

**Q.** Which “PARP1 L713F-nLuc/akaLuc ratio” value does the source give for `CCCCNC(=N)NC(=N)N` [Buformin (hydrochloride)] here?
**A.** 0.782 (inactive)

**Q.** With `NC(=O)c1cccnc1` [Nicotinamide] as the compound, how does the “PARP1 L713F-nLuc/akaLuc ratio” value read?
**A.** 0.942 (inactive)

**Q.** Which “PARP1 L713F-nLuc/akaLuc ratio” value does the source give for `CC[C@H](CO)Nc1nc(NCc2ccccc2)c2ncn(C(C)C)c2n1` [Roscovitine (Seliciclib,CYC202)] here?
**A.** 0.975 (inactive)

**Q.** With `C=CC(=O)N1CCC(Oc2cc3c(Nc4ccc(Cl)c(Cl)c4F)ncnc3cc2OC)CC1` [Poziotinib (HM781-36B)] as the compound, how does the “PARP1 L713F-nLuc/akaLuc ratio” value read?
**A.** 1.28 (inactive)

**Q.** For `Cc1ccc(C(=O)Nc2cccc(C(F)(F)F)c2)cc1Nc1nc(-c2cccnc2)nc2c1cnn2C`, which “PARP1 L713F-nLuc/akaLuc ratio” value is on record?
**A.** 0.656 (inactive)

**Q.** With `O=c1[nH]nc2c3c(cccc13)N=C(CN1Cc3ccccc3C1)N2` as the compound, how does the “PARP1 L713F-nLuc/akaLuc ratio” value read?
**A.** 8.18 (active)

**Q.** With `CC(=O)N(O)CCCCCNC(=O)CCC(=O)N(O)CCCCCNC(=O)CCC(=O)N(O)CCCCCN` [Deferoxamine mesylate] as the compound, how does the “PARP1 L713F-nLuc/akaLuc ratio” value read?
**A.** 0.984 (inactive)

**Q.** For `NC(=O)[C@H](CCCN=C(N)CCl)NC(=O)c1ccccc1` [Cl-amidine (hydrochloride)], which “PARP1 L713F-nLuc/akaLuc ratio” value is on record?
**A.** 0.914 (inactive)

**Q.** How did the “PARP1 L713F-nLuc/akaLuc ratio” value turn out when `COc1ccccc1C(=O)Nc1cc2c(cc1N1CCCCC1)n(C)c(=O)n2C` was run?
**A.** 1.25 (inactive)

**Q.** For `FC(F)(F)c1ccc(CNc2ccc(Cc3c[nH]c4ncc(Cl)cc34)cn2)cn1` [Pexidartinib (PLX3397)], which “PARP1 L713F-nLuc/akaLuc ratio” value is on record?
**A.** 0.69 (inactive)

**Q.** For `O=C(O)c1cccc(CN2C(=O)/C(=C(\c3ccccc3)c3ccc(Cl)cc3)c3ccccc32)c1`, which “PARP1 L713F-nLuc/akaLuc ratio” value is on record?
**A.** 1.18 (inactive)

**Q.** For `NC(=O)C1CCN(CC(=O)Nc2ccc(Br)cc2)CC1`, which “PARP1 L713F-nLuc/akaLuc ratio” value is on record?
**A.** 0.965 (inactive)

**Q.** With `OC1CCC(Nc2ncc3nc(Nc4c(F)cc(F)cc4F)n([C@H]4CCOC4)c3n2)CC1` (stereo partly drawn) [Tanzisertib(CC-930)] as the compound, how does the “PARP1 L713F-nLuc/akaLuc ratio” value read?
**A.** 1.11 (inactive)

**Q.** How did the “PARP1 L713F-nLuc/akaLuc ratio” value turn out when `Cc1cccc(-c2[nH]c(CNc3ccccc3F)nc2-c2ccc3ncnn3c2)n1` [Vactosertib ?(TEW-7197)] was run?
**A.** 1.18 (inactive)

**Q.** Which “PARP1 L713F-nLuc/akaLuc ratio” value does the source give for `CC1(N)CCN(c2cccnc2NC(=O)c2nc(-c3ncccc3C(F)(F)F)cnc2N)CC1` [Darovasertib] here?
**A.** 0.6 (inactive)

**Q.** Which “PARP1 L713F-nLuc/akaLuc ratio” value does the source give for `CN(C)CCCCC(=O)Nc1ccc(NC(=S)NC(=O)c2ccc(C(C)(C)C)cc2)cc1` [Tenovin-6 (Hydrochloride)] here?
**A.** 0.665 (inactive)

**Q.** How did the “PARP1 L713F-nLuc/akaLuc ratio” value turn out when `C[C@H](Nc1cc(-c2cnn(C)c2)cc(Nc2cnccn2)n1)c1ccc(F)cc1` [Ilginatinib (maleate)] was run?
**A.** 0.614 (inactive)

**Q.** For `C=CC(=O)Nc1cccc(Nc2nc(Nc3ccc(OCCOC)cc3)ncc2F)c1` [Spebrutinib (CC-292, AVL-292)], which “PARP1 L713F-nLuc/akaLuc ratio” value is on record?
**A.** 0.464 (inactive)

**Q.** How did the “PARP1 L713F-nLuc/akaLuc ratio” value turn out when `COC(=O)/C=C/c1ccccc1` [Methyl cinnamate] was run?
**A.** 1.29 (inactive)

**Q.** How did the “PARP1 L713F-nLuc/akaLuc ratio” value turn out when `Cc1ccc(C(=O)Nc2ccc(S(=O)(=O)O)c3cc(S(=O)(=O)O)cc(S(=O)(=O)O)c23)cc1NC(=O)c1cccc(NC(=O)Nc2cccc(C(=O)Nc3cc(C(=O)Nc4ccc(S(=O)(=O)O)c5cc(S(=O)(=O)O)cc(S(=O)(=O)O)c45)ccc3C)c2)c1` [Suramin (sodium salt)] was run?
**A.** 0.738 (inactive)

**Q.** Which “PARP1 L713F-nLuc/akaLuc ratio” value does the source give for `NC(=O)c1cccc2cn(-c3ccc([C@@H]4CCCNC4)cc3)nc12` [Niraparib] here?
**A.** 4.32 (active)

**Q.** Which “PARP1 L713F-nLuc/akaLuc ratio” value does the source give for `CC(=O)NCC(=O)N1[C@@H]2CC[C@H]1c1ccc(Nc3ncc(C(F)(F)F)c(NC4CCC4)n3)cc12` here?
**A.** 1.27 (inactive)

**Q.** For `NC(=O)c1ncn(C2OC(CO)C(O)C2O)c1N` (stereo not drawn) [AICAR (phosphate)], which “PARP1 L713F-nLuc/akaLuc ratio” value is on record?
**A.** 1.04 (inactive)

**Q.** With `O=C(NN=Cc1c(O)ccc2ccccc12)c1ccncc1` as the compound, how does the “PARP1 L713F-nLuc/akaLuc ratio” value read?
**A.** 0.653 (inactive)

**Q.** Which “PARP1 L713F-nLuc/akaLuc ratio” value does the source give for `CC(C)N(CCCNC(=O)Nc1ccc(C(C)(C)C)cc1)C[C@H]1O[C@@H](n2ccc3c(N)ncnc32)[C@H](O)[C@@H]1O` here?
**A.** 2.19 (inactive)

**Q.** Which “PARP1 L713F-nLuc/akaLuc ratio” value does the source give for `COc1cc(N2CCC(N3CCN(C)CC3)CC2)ccc1Nc1ncnc(Nc2ccccc2S(=O)(=O)C(C)C)n1` here?
**A.** 0.97 (inactive)

**Q.** How did the “PARP1 L713F-nLuc/akaLuc ratio” value turn out when `COc1cc2ncnc(Nc3ccc(F)c(Cl)c3)c2cc1OCCCN1CCOCC1` [Gefitinib (ZD1839)] was run?
**A.** 1.04 (inactive)
